Only some compounds are listed: those with a hit (about 1.1% of all), similar ones and a draw of the others.
MsrA inhibitor – bovine MsrA enzyme inhibitors, primary screen, biochemical, absorbance, HTS. purified bovine MsrA, absorbance read-out. inhibition, % at 15.5 µM. AID 651718, 2012. 360,000 compounds, 0.75% hits; in the data active means inhibition above about 4.5%;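 further: 0% = vehicle wells with enzyme and 100% = reference inhibitor wells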
PKA-R2B activ – activators of PKA-R2B holoenzyme, primary screen, biochemical, fluorescence polarization, Cy5-IP20, human | cAMP-dependent protein kinase catalytic subunit beta (Homo sapiens) + cAMP-dependent … | PKA-R2B holoenzyme dissociation; R2B truncated from residue 108, S112A mutant; 0% DMSO only, 100% 113 µM cGMP | activation, % at 11.4 µM | 340,000 compounds, 0.079% hits;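 active means activation above a cutoff set at the mean over all compounds plus 3 SD, cut at about 18% in these data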;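 further: higher means more holoenzyme dissociation and a rise in polarization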
Target sequence (P31323 whole entry, looked up, other chains not shown, the tested form may be a part): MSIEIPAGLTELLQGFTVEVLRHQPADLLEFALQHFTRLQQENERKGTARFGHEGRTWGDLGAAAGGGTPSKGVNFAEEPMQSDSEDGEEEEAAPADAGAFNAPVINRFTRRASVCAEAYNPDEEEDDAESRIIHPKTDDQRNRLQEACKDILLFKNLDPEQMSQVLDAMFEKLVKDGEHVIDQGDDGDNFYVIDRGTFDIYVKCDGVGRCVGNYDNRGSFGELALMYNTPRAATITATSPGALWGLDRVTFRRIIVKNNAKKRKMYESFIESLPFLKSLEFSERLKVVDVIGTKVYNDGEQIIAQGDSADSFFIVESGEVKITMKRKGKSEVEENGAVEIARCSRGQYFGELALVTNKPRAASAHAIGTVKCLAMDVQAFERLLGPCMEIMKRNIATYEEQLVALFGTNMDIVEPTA
bovine MsrA act – bovine MsrA enzyme activators, primary screen, biochemical, absorbance, HTS; Methionine sulfoxide reductase A (Bos taurus); purified bovine MsrA, absorbance read-out; activation, % at 10.6 µM; 360,000 compounds, 0.3% hits; AID 602163, 2012; in the data active means activation above about 7.5%;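 further: 0% = vehicle and 100% = reference activator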
PKA-R1A activ – activators of PKA-R1A holoenzyme, primary screen, biochemical, fluorescence polarization, Cy5-IP20, bovine R1A, mouse PKAc; PKA-R1A dissociation; scaled: DMSO 0%, 113 µM cGMP 100%; activation, % at 11.4 µM; 340,000 compounds, 0.083% hits;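 active means percent activation above the mean of all tested compounds plus 3 SD, cut at about 19% in these data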;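 further: higher means more PKAc released from R1A so a rise in polarization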
MsrA activ conf – bovine MsrA activators, retest, confirmation, biochemical, absorbance, HTS; 1,000 compounds, 12% hits; activation, % at 10.6 µM; purified bovine MsrA, absorbance read-out; shares compounds with bovine MsrA act; AID 602270, 2012; in the data active means activation above about 4%;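 further: enzyme coupled to thioredoxin and thioredoxin reductase with NADPH; 0% = vehicle wells and 100% = reference activator wells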
Active calls of the source: *; · = no result given; ! = a repeat was not active.

SMILES	MsrA inhibitor	PKA-R2B activ	bovine MsrA act	PKA-R1A activ	MsrA activ conf
CCNC1=C(Cl)C(=O)c2ccccc2C1=O	0	7	12*	-2	4.0*
CC(=O)c1cccc(NC(=O)c2ccc([N+](=O)[O-])o2)c1	1	2	4	0	·
Cc1cc(N2CCN(CC(C)(C)O)C[C@@H]2C)ccc1N1CCN(Cc2ccccc2)[C@H](C)C1	0	·	·	·	·
N#CCCN(Cc1cccnc1)C(=O)Nc1ccc(Cl)c(Cl)c1	1	3	9.1*	-4	-2
COc1ccc(OC)c(/C=N/NC2=NS(=O)(=O)c3ccccc32)c1	3	1	0	6	·
CC1CCN(CCCNC(=O)c2ccc3c(=O)n(Cc4ccc(Cl)cc4)c(=S)[nH]c3c2)CC1	2	-3	8.2*	-1	-3
Cc1c(NC(=O)Cn2[nH]c(=O)c3ccccc3c2=O)c(=O)n(-c2ccccc2)n1C	0	10	23*	1	-1
O=C1c2ccccc2C(=O)c2[nH]c(=O)[nH]c21	1	8	15*	4	4
Cc1oc2c(c1C(=O)c1ccccc1)C(=O)C(=O)c1ccccc1-2	1	-10	9.3*	-8	13*
CCN(CC)c1ccc(NC2=C(Cl)C(=O)c3ccccc3C2=O)cc1	·	7	-3	10	·
O=C(NN1C(=O)c2cc(Br)ccc2NC1c1cc(Br)cc(Br)c1O)c1ccncc1 (stereo unspecified)	0	-14	8.9*	-7	-4
CC(C)c1[nH]nc2c1C(c1ccccc1)NC2=O (stereo unspecified)	0	·	·	·	·
COc1cccc(-c2cc3nc(NCCN4CCCC4)n(C)c(=O)c3s2)c1	2	·	12*	·	1
CCCCNC(=O)C1CC(=O)N(CCC(C)C)C1 (stereo unspecified)	-1	8	-1	1	·
Cc1ccc(S(=O)(=O)NC2=NCCCCC2)cc1	0	5	13*	-6	-2
CCCN1CCCCC(NC(=O)c2ccc(C)cc2C)C1=O (stereo unspecified)	1	·	·	·	·
CC(C)C[C@H]1CNC(=O)C(=O)N1C[C@@H]1CCCN1C[C@H](Cc1ccccc1)N1C[C@H](CC(C)C)N(CC2CCCCC2)C(=O)C1=O	1	·	·	·	·
Cn1cc(CCOCc2ccc(Br)cc2)c2ccccc21	1	·	·	·	·
Cc1cc(C(F)(F)F)n2nc(C)c(-c3ccc(Cl)cc3)c2n1	-1	-5	16*	-5	0
Cc1ccccc1Nc1nc(N)nc(COC(=O)[C@@H](NC(=O)c2ccccc2Cl)C(C)C)n1	-2	1	8.1*	9	0
CCc1ccc(C2CC(c3ccccc3)Nc3nc(N)nn32)cc1 (stereo unspecified)	1	10	-2	0	·
CC(C)CCN1CC(C(=O)NC(C)C)CC1=O (stereo unspecified)	-2	-3	11*	-12	1
C[C@@H]1ON(C)[C@H]2C[C@H]3c4[nH]c5cccc(-c6ccccc6)c5c4CCN3C[C@@H]12	1	·	·	·	·
Cn1c(NCCN2CCCC2)nc2cc(-c3ccccc3)sc2c1=O	0	·	1	·	·
COC(=O)c1ccc(/C=C2/SC(=S)N(CCC(=O)NCCCN3CCOCC3)C2=O)cc1	1	-1	8.1*	-2	-3
SMILES	MsrA inhibitor	PKA-R2B activ	bovine MsrA act	PKA-R1A activ	MsrA activ conf
O=C1c2ccccc2C(=O)c2[nH]cnc21	0	0	12*	-5	6.7*
C=CCN=C1NC(c2cccc(Cl)c2)C(C(=O)OC)=C(C)N1Cc1cccc(C(F)(F)F)c1 (stereo unspecified)	0	·	·	·	·
Cc1ccc(C(=O)NC(=S)NNC(=O)CC#N)cc1	0	-6	7.8*	-1	4.1*
O=C(NCc1nnnn1-c1ccc(F)cc1)C1CC(=O)N(c2ccc(F)cc2)C1 (stereo unspecified)	1	-2	0	-11	·
Cc1cccc(C)c1NC(=O)C1CCCN(CCCc2ccccc2)C1 (stereo unspecified)	0	6	-3	-9	·
C[C@H](CO)N1C[C@H](C)[C@@H](CN(C)Cc2ccccc2)OCCCC[C@H](C)Oc2ccc(N(C)C)cc2C1=O	0	6	8.7*	-6	-3
Cc1noc(C)c1S(=O)(=O)N1CCCc2nc(-c3ccc(Br)cc3)ccc21	0	·	·	·	·
CC(C)Oc1ccc(/C=C(\C#N)C(=O)NC2CC2)cc1	2	2	-2	0	·
Cc1oc2c(c1C(=O)O)C(=O)c1ccccc1C2=O	0	5	8.4*	-2	0
COc1ccc(OCCOc2ccc(S(=O)(=O)N3CCCC3)cc2C(N)=O)cc1	0	0	2	3	·
Cc1ccc(-n2nnnc2CNC(=O)C2CC(=O)N(c3ccc(F)cc3)C2)cc1C (stereo unspecified)	-1	-1	7.7*	3	-1
COc1ccc(NC(=S)NCc2cccs2)cc1	0	-1	0	6	·
Cc1c(NC(=O)N2CCCCCC2)c(=O)n(-c2ccccc2)n1C	2	-1	8.4*	-3	-4
COc1cc(SC)ccc1C(=O)OCC(=O)NC(=O)NC(C)C	0	-1	7.9*	-5	-3
CC1=CC(O)(c2ccccn2)P(=O)(c2ccccc2)C=C1C (stereo unspecified)	1	·	·	·	·
COc1ccc(CNC(=O)[C@@H](Cc2ccccc2)NC(=O)[C@H]2O[C@@H](n3ccc(=O)[nH]c3=O)[C@H](O)[C@@H]2O)cc1	-1	·	·	·	·
N#C/C(=C\c1ccc(OCC(N)=O)cc1)C(=O)NC1CC1	3	-7	13*	6	-1
CN[C@H]1C[C@@H](c2ccccc2Br)N(C(C)=O)C[C@H]1CO	0	·	·	·	·
c1ccc2nc3c(nc2c1)CCCC3	1	-1	-1	-2	·
CCC(CC)CN1CCC(CN2C(=S)NC[C@@H]2Cc2ccccc2)CC1	-1	·	·	·	·
COC(=O)C1=C(C)N(C)C(=NCc2ccc3c(c2)OCO3)NC1c1cccc(F)c1 (stereo unspecified)	1	·	·	·	·
O=C1C(Cl)=C(NCc2ccco2)C(=O)c2ccccc21	1	-5	14*	-8	11*
CC(C)NS(=O)(=O)c1ccc(NC(=O)C(C)Oc2ccc(C(=O)c3ccccc3)cc2)cc1 (stereo unspecified)	-1	1	8.5*	-7	-4
O=C1c2ccccc2C(=O)c2c1ncn2-c1ccccc1	0	3	6	-5	·
COc1ccc2oc(C(=O)NCC(c3ccco3)N(C)C)c(C)c2c1 (stereo unspecified)	0	4	-2	-12	·

Source: PubChem (The Scripps Research Institute Molecular Screening Center)
